Source: PubChem BioAssay (National Center for Advancing Translational Sciences (NCATS))
CtBP-E1A blk – CtBP/E1A binding inhibition; activity change, % (concentration not given with the values); 340,000 compounds, 0.49% hits; AlphaScreen GST-E1A/His-CtBP binding, 1536-well; stronger effect = lower value; AID 651724; in the data active = activity change below about -65%; inconclusive = mostly about -30% to -63%
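Steps: dispense buffer (Tris pH 8.0, NaCl 300 mM, TCEP 1 mM, BSA, Tween 20); add 5X protein mix (GST-E1A, His-CtBP, 125 nM each); pin 23 nL compound; 2 h at 37 °C, dark; add 5X beads (50 ug/mL); 1 h; read.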
RORgamma inh – ROR gamma (mouse) transcription inhibition | P51450 | Drosophila S2 Gal4-RORgamma UAS-luciferase reporter, 20 h | Potency, µM (series often up to 53.6 µM), for the others: at the top dose activity change, negative = inhibition, most hits filed as inhibitors | 310,000 compounds, 5.4% hits | AID 2551; note: potency is the fitted concentration of half-maximal effect; nearly all actives have a fitted effect of over 60% in size
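Read-out: Photinus luciferase luminescence; inhibitors lower reporter signal. Insect Schneider cells with Gal4-ROR gamma fusion under metallothionein promoter, UAS reporter; 700 uM final copper sulfate induction, 20 hr, ambient temperature.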
PKM2 activator – activators of human pyruvate kinase M2; P14618; purified PKM2, Kinase-Glo ATP luminescence, activation; response scale: 0% is enzyme alone, no compound; Potency, µM (series often up to 57.5 µM), for the others: at the top dose activation, most hits filed as activators; 260,000 compounds, 0.34% hits; AID 1631; note: potency is the fitted concentration of half-maximal effect; nearly all actives have a fitted effect of over 55% in size
Target sequence (P14618 whole entry, looked up): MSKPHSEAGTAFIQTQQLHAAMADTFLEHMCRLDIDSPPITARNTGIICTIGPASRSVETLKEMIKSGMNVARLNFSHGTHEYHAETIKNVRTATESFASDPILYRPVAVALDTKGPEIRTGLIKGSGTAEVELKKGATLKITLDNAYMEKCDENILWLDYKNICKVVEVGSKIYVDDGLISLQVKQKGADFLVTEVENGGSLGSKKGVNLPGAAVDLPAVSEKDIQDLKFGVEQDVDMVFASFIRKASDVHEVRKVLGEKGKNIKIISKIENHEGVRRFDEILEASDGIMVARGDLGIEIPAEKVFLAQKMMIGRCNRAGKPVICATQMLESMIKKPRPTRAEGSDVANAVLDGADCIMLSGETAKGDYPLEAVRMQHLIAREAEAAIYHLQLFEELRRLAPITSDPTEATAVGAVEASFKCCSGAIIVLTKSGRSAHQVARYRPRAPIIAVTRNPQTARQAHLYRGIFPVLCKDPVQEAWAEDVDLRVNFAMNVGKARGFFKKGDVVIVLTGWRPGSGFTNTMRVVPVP
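Purified hPK-M2 (>95%) run at intermediate activity with 0.1 mM ADP and 0.5 mM PEP in 50 mM imidazole pH 7.2, KCl, MgCl2; 1 h room temperature. ATP formed read by Kinase-Glo luminescence; normalized to uninhibited and no-enzyme controls.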
Gal4-VP16 FLuc – inhibits Gal4-VP16 luciferase reporter, ROR gamma counter-screen; Drosophila S2 Gal4-VP16 UAS-luciferase, luminescence, 20 h; Potency, µM (series often up to 53.6 µM), without a hit: at the highest dose activity, negative = inhibition, actives largely listed as inhibitors; 310,000 compounds, 3.5% hits;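 note: Gal4-VP16 expression switched on by copper sulfate through the metallothionein promoter; potency is the fitted concentration of half-maximal effect; nearly all actives have a fitted effect of over 50% in size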
Six1-Eya2 inh – Six1/Eya2 interaction inhibition; AlphaScreen GST-Six1/His-Eya2 binding, biochemical; stronger effect = lower value; activity change, % (no concentration beside the values); Q15475+O00167; 360,000 compounds, 0.56% hits; AID 651725; in the data active = activity change below about -65%; inconclusive = mostly about -30% to -63%
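AlphaScreen with GST-Six1 and His-Eya2 (5X mix: 250 nM and 500 nM), glutathione donor and nickel acceptor beads; buffer 50 mM Tris pH 8.0, 300 mM NaCl, 1 mM TCEP; 1 h at 37 C in the dark.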
* hit, by the source's call; ? = inconclusive; nt = no result shown; [ ] = dose if it differs, or a comment. Compounds with a hit are over-represented: about 5.6% of the library has one in this group of screens. Unless noted, calls come from the whole dose curve; as a rule, active = well fitted curve in the direction sought with a large enough effect; inconclusive = small, poorly fitted or top-dose-only effect, or another doubt; inactive = no such curve, though single readings can be large; an effect the other way counts as inactive or inconclusive. % is set by controls: 0 for no effect and ±100 for the full control effect.

SMILES	CtBP-E1A blk	RORgamma inh	PKM2 activator	Gal4-VP16 FLuc	Six1-Eya2 inh
O=[N+]([O-])c1ccc(O)c(/C=N/Nc2nc3ccccc3[nH]2)c1	-97.5*	6.31µM*	-1.2%	5.62µM*	-92.0*
CC(C)Cn1c(N)c(C(=O)CSc2nncs2)c(=O)n(C)c1=O	-4.8	nt	nt	nt	-3.4
COc1ccc(C2/C=C\CN(C(=O)c3ccc(C)cc3)[C@H](Cc3ccccc3)C(=O)N2Cc2ccc(F)cc2)cc1 (stereo partly drawn)	-9.2	?	-1.0%	4.4%	-6.2
C=CCSc1nc(N(CC)CC)c2sccc2n1	25.1	11.2µM*	-2.7%	-16.9%	16.4
O=C(NCc1cccs1)C1C(=O)Nc2ccccc2C(=O)N1Cc1ccccc1 (stereo not drawn)	0.5	nt	nt	nt	-2.6
O=C(N/N=C/c1ccc(OC(=O)c2ccc([N+](=O)[O-])cc2)cc1)c1cccnc1	2.9	-10.5%	-2.1%	5.0%	?
CCN(CC)c1ccc(Nc2nc(N3CCOCC3)c3ccccc3n2)cc1	-78.4*	-41.7%	-1.4%	11.2µM*	-81.3*
Cc1cc(O)ccc1Nc1nc(-c2sc(N)nc2C)cs1	-66.7*	-27.5%	14.0%	0.5%	?
COc1cc2c(cc1OC)-c1cc(NC3CC3)nc(=O)n1CC2	?	-19.8%	-0.8%	1.0%	?
CCOc1ccc(C(=O)OCC(=O)Nc2cccnc2Cl)cc1OCC	-4.8	nt	nt	nt	-3.3
O=S1(=O)N=C(Nc2nncs2)c2ccccc21	-11.5	?	-17.8%	10µM*	-3.2
CSCC[C@H](NC(=O)[C@H](CO)NC(=O)[C@H](Cc1ccc(O)cc1)NC(=O)[C@@H](N)CO)C(=O)N[C@@H](CCC(=O)O)C(=O)N[C@@H](Cc1cnc[nH]1)C(=O)N[C@@H](Cc1ccccc1)C(=O)N[C@@H](CCCNC(=N)N)C(=O)N[C@@H](Cc1c[nH]c2ccccc12)C(=O)NCC(=O)N[C@@H](CCCCN)C(=O)N1CCC[C@H]1C(=O)N[C@H](C(=O)NCC(=O)N[C@@H](CCCCN)C(=O)N[C@@H](CCCCN)C(=O)N[C@@H](CCCNC(=N)N)C(=O)N[C@@H](CCCNC(=N)N)C(=O)N1CCC[C@H]1C(=O)N[C@H](C(=O)N[C@@H](CCCCN)C(=O)N[C@H](C(=O)N[C@@H](Cc1ccc(O)cc1)C(=O)N1CCC[C@H]1C(=O)N[C@@H](CC(N)=O)C(=O)NCC(=O)N[C@@H](C)C(=O)N[C@@H](CCC(=O)O)C(=O)N[C@@H](CC(=O)O)C(=O)N[C@@H](CCC(=O)O)C(=O)N[C@@H](CO)C(=O)N[C@@H](C)C(=O)N[C@@H](CCC(=O)O)C(=O)N[C@@H](C)C(=O)N[C@@H](Cc1ccccc1)C(=O)N1CCC[C@H]1C(=O)N[C@@H](CC(C)C)C(=O)N[C@@H](CCC(=O)O)C(=O)N[C@@H](Cc1ccccc1)C(=O)O)C(C)C)C(C)C)C(C)C	nt	0.7%	nt	-0.1%	nt
Cc1ccc(C(N)=S)c(C)c1	1.5	20µM*	4.0%	?	5.9
COc1cccc(/C=N/Nc2ncnc(Cl)c2N)c1O	-79.1*	1.78µM*	-5.7%	3.16µM*	-88.4*
COc1ccc(C(=O)O/N=C2\C(=O)N(C)c3ccccc32)cc1	nt	nt	nt	nt	12.6
Cc1ccc(S(=O)(=O)N2CCN(C(=O)c3ccc(-n4cncn4)c([N+](=O)[O-])c3)CC2)c(C)c1	-0.1	nt	nt	nt	-5.1
COCCOC(=O)C1=C(C)N(c2ccccc2)C(=S)NC1c1ccccc1C(F)(F)F (stereo not drawn)	nt	17.8µM*	nt	?	-21.5
Cc1[nH]n(-c2ccccc2)c(=O)c1/C=N/NC(=O)c1ccc(O)cc1O	nt	1.78µM*	nt	7.08µM*	-90.7*
O=C(Nc1ccc(Cl)cc1)/C(=C/c1cccc(O)c1)c1nc2ccccc2s1	-1.1	11.2µM*	-0.1%	20µM*	2.1
S=C1NC2=C(C(c3ccc(Br)cc3)N1)N1CCC2CC1 (stereo not drawn)	0.0	8.91µM*	-0.1%	-7.3%	15.1
CCCCCC/C(=N/O)c1ccccn1	-20.8	5.01µM*	1.8%	15.8µM*	-18.4
COc1ccc(/C=C2\CC/C(=C\c3ccc(OC)c(OC)c3)C2=O)cc1OC	-10.6	2.24µM*	-17.3%	15.8µM*	6.6
CC(C(=O)Nc1cccc(S(=O)(=O)N2CCOCC2)c1)N1CCN(c2ccc(F)cc2)CC1 (stereo not drawn)	-6.6	?	-3.6%	-5.1%[10 µM]	-2.4
C/C(=N/NC(=O)CNC(=O)c1cccnc1)c1ccc(Cl)c(Cl)c1	3.5	6.7%	nt	-3.5%	-1.8
S=C(NCC1CCCO1)Nc1cccc2ccccc12 (stereo not drawn)	0.3	7.08µM*	-2.3%	?	3.4
SMILES	CtBP-E1A blk	RORgamma inh	PKM2 activator	Gal4-VP16 FLuc	Six1-Eya2 inh
CC(=O)c1cccc(N2C(=O)CC(N3CCN(S(=O)(=O)c4ccc(Cl)cc4)CC3)C2=O)c1 (stereo not drawn)	nt	nt	nt	nt	1.6
COc1cccc(Cn2c(C(C)n3c(-c4cnccn4)nc4ccccc43)nc3ccccc32)c1 (stereo not drawn)	-17.8	nt	nt	nt	-7.7
COc1ccc([C@H]2CC(=O)C=C(/C=C/c3ccccc3)C2)cc1OC	nt	nt	nt	nt	-26.4
COCCn1c(N)c(C#N)c2nc3ccccc3nc21	-17.5	3.3%	3.4%	0.4%	-11.0
Cc1ccc(C(=O)NC(=S)N2CCN(C)CC2)cc1	3.8	0.0%	-2.8%	7.08µM*	10.9
CC(CC(=O)N1CCc2ccccc21)n1cccn1 (stereo not drawn)	nt	9.9%	nt	-28.8%	5.1
COc1ccc(O)c(/C=N/Nc2nc3ccccc3[nH]2)c1	5.0	?	0.3%	?	-0.4
O=[N+]([O-])c1ccc(-c2cnc(SCc3ccccc3Cl)[nH]2)cc1	-17.1	?	-1.6%	-3.2%	-25.7
Fc1cccc(/C=N/n2c(C3CCCCC3)n[nH]c2=S)c1	3.0	3.98µM*	nt	8.91µM*	-4.7
CSc1ccccc1NC(=S)N/N=C/c1cccn1Cc1cccc(C)c1	-3.3	0.891µM*	-3.9%	5.01µM*	-0.8
COCCCNC(=S)NNC(=O)c1csc2ccccc12	-5.1	-34.1%	-0.2%	?	8.0
Cc1cccc(OCc2n[nH]c(=S)n2-c2ccccc2)c1	?	2.24µM*	-0.6%	?	5.1
CC(C)(C)c1ccc(C(=O)N/N=C/c2ccccn2)cc1	-29.2	1.41µM*	nt	4.47µM*	-22.4
S=c1[nH]nc(CSCc2ccccc2Cl)n1-c1ccccc1	-2.5	1µM*	12.0%	6.31µM*	6.0
CCC1=NN(C(=O)c2ccc(Br)cc2)C(O)(c2ccccc2)C1 (stereo not drawn)	5.6	12.6µM*	0.5%	7.08µM*	-7.2
COCCCn1c(=O)c2sccc2n(Cc2cc(C(=O)OC)ccc2OC)c1=O	1.7	-1.8%	0.0%[11.5 µM]	3.3%	4.2
N/C(=N\OC(=O)c1ccc(Cl)cc1Cl)c1ccccc1	98.4	5.01µM*	-27.8%	?	67.4
O=C(Nc1ccc(NC(=O)C2CC2)nc1)c1cnccn1	nt	10.9%	1.7%	-14.3%	2.3
CCc1ccccc1NC(=O)CN1CCN(C(=O)CCC(=O)N2CCC(c3ccccc3)=N2)CC1	-2.9	nt	nt	nt	7.9
C/C(CC(=O)Nc1cc(C)ccn1)=N\NC(=O)C(=O)NC(C)C	-12.7	-39.5%	-0.1%	-1.5%	6.4
CCOC(=O)/C(C#N)=C/c1ccc(OC(=O)c2ccccn2)cc1	-2.9	?	-14.6%	?	-86.9*
Cc1cc[n+](C(C)C(=O)c2ccc(-c3ccccc3)cc2)cc1 (stereo not drawn)	0.0	?	1.4%	10µM*	-5.5
O=C(CN1CCN(c2nc(-c3ccccc3)cs2)CC1)NNC(=O)c1ccc(Br)cc1	6.6	-8.9%	0.1%	1.1%	-2.1
O=C(CNC(=O)c1ccccc1)N/N=C/c1cn[nH]c1-c1ccccc1	-16.9	-14.3%	-4.0%	?	-8.3
COc1cc2[nH]c(=S)n(Cc3ccco3)c(=O)c2cc1OC	-25.5	11.2µM*	1.6%	?	-18.7
COc1ccc(NC(=O)N(C)C[C@H]2Oc3c(NC(=O)c4nc5ccccc5s4)cccc3C(=O)N([C@@H](C)CO)C[C@H]2C)cc1	0.8	nt	nt	nt	-8.9
Cc1onc(-c2ccccc2Cl)c1C(=O)Nc1ccccc1	-3.9	-39.1%	1.1%	-1.2%	13.8
